Screening data deposited in PubChem by The Scripps Research Institute Molecular Screening Center.
PME-1 primary = blocks human protein phosphatase methylesterase 1; recombinant PME-1, FP-Rh probe fluorescence polarization; 0.53% of 320,000 active; inhibition, % at 5.9 µM; Q9Y570; AID 2130;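 active = inhibition above the campaign mean of all compounds plus 3 SD, cut at about 26% in these data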;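 note: competitive labeling of PME-1 active site by serine hydrolase directed probe; 0% = PME-1 with DMSO and 100% = wells lacking PME-1 enzyme; inhibitors block probe labeling so polarization falls and inhibition rises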
GSTO1 inh = blocks human GSTO1 in RBBP9 counter-screen; P78417; recombinant GSTO1, activity-based probe fluorescence polarization; inhibition, % at 5.96 µM; 1.1% of 300,000 active; AID 1974;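 active = inhibition above the campaign mean inhibition plus 3 SD, cut at about 35% in these data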;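 note: 0% = GSTO1-1 with DMSO and 100% = wells lacking GSTO1-1 enzyme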
Target sequence (P78417 whole entry, looked up): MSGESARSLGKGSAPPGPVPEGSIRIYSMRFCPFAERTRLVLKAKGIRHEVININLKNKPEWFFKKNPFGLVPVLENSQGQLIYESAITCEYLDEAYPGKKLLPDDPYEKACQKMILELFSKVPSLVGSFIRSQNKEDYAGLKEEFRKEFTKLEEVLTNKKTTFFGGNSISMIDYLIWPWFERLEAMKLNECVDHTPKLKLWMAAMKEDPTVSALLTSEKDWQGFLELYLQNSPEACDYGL
LYPLA1 counter = counter-screen for PME1 inhibitors: inhibitors of human LYPLA1; recombinant LYPLA1, FP-Rh probe fluorescence polarization; inhibition, % at 5.9 µM; 0.16% of 320,000 active; AID 2174;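 active = inhibition above the mean of all tested compounds plus 3 SD, set per campaign, cut at about 14% in these data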;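 note: inhibitors block serine hydrolase probe labeling of LYPLA1 so polarization falls; 0% = enzyme with DMSO and 100% = wells lacking LYPLA1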
Target sequence (O75608 whole entry, looked up): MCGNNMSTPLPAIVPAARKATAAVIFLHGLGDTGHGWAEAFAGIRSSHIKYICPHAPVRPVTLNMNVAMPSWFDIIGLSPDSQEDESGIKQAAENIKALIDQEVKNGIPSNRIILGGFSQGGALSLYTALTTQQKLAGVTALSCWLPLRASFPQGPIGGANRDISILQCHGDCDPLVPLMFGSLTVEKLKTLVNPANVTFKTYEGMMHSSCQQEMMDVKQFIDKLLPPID
Fam108B counter = blocks mouse Fam108B hydrolase in RBBP9 counter-screen; recombinant Fam108B, FP-Rh probe fluorescence polarization; inhibition, % at 9.51 µM; 0.33% of 300,000 active; AID 1947;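 active = inhibition above the screen mean inhibition plus 3 SD, computed separately per campaign, cut at about 18% in these data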;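 note: inhibitors lower polarization as less probe binds the enzyme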
LYPLA2 counter = blocks human lysophospholipase 2, a PME1 counter-screen. O95372. recombinant LYPLA2, FP-Rh probe fluorescence polarization. inhibition, % at 5.9 µM. 0.38% of 320,000 active. AID 2177;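 active = inhibition above the screen-wide mean plus 3 SD, limit set per campaign, cut at about 26% in these data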;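 note: 0% = LYPLA2 with DMSO and 100% = wells lacking LYPLA2 enzyme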
Target sequence (O95372 whole entry, looked up): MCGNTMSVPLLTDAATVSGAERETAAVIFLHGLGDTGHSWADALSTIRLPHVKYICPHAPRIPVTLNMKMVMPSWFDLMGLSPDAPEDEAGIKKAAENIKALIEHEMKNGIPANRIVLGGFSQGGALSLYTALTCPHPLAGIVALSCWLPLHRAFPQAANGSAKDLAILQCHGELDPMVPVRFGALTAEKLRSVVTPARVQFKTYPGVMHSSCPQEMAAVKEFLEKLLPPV
PAD4 FP inh = blocks human protein arginine deiminase 4 | 0.41% of 330,000 active | inhibition, % at 6.36 µM | Q9UM07 | recombinant PAD4, RCA probe fluorescence polarization;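 active = percent inhibition above a cutoff equal to the mean of all tested compounds plus 3 SD, cut at about 15% in these data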;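 note: 0% = PAD4 with RCA probe and DMSO and 100% = probe without PAD4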
GSTO1 confirm = GSTO1 (human) inhibition, confirmation; shares compounds with GSTO1 inh; 54% of 2,400 active; inhibition, % at 5.96 µM; recombinant GSTO1, probe fluorescence polarization; AID 2176;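 active = inhibition above the primary screen's cutoff, its mean inhibition plus 3 SD, cut at about 35% in these data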;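 note: loss of polarization as inhibitors block binding of rhodamine sulfonate ester activity probe; 0% = GSTO1 with DMSO and 100% = wells lacking GSTO1 enzyme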
LYPLA1 conf = counter-screen for PME1 inhibitors: confirmation of human LYPLA1 inhibitors | shares compounds with LYPLA1 counter | recombinant LYPLA1, FP-Rh probe fluorescence polarization | inhibition, % at 5.9 µM | 69% of 480 active;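 active = mean inhibition across replicates above the hit cutoff set in the primary screen, cut at about 15% in these data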;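 note: loss of FP-Rh probe labeling of LYPLA1 seen as lower polarization; 0% = LYPLA1 with DMSO and 100% = wells lacking LYPLA1 enzyme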
LYPLA2 confirm = counter-screen for PME1 inhibitors: confirmation of human LYPLA2 inhibitors; 72% of 1,100 active; shares compounds with LYPLA2 counter; recombinant LYPLA2, FP-Rh probe fluorescence polarization; inhibition, % at 5.9 µM;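 active = mean inhibition across replicates above the hit cutoff set in the primary screen, cut at about 26% in these data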;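 note: blocked labeling of the enzyme by serine hydrolase FP-Rh probe lowers polarization; 0% = enzyme with DMSO and 100% = wells lacking LYPLA2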
PAD4 confirm = PAD4 (human) inhibition, confirmed; 28% of 1,200 active; recombinant PAD4, RCA probe fluorescence polarization; inhibition, % at 6.36 µM; shares compounds with PAD4 FP inh;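 active = mean inhibition across replicates above the hit cutoff set by the earlier primary screen, cut at about 15% in these data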;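 note: inhibitors block active-site labeling by the probe so polarization falls; 0% = PAD4 with probe and DMSO and 100% = probe without PAD4 enzyme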
* hit, by the source's call; . = no result shown. This is a sample that favours compounds with a hit; in the whole collection about 1.8% have one here.

SMILES | PME-1 primary | GSTO1 inh | LYPLA1 counter | Fam108B counter | LYPLA2 counter | PAD4 FP inh | LYPLA1 conf | others
Cc1ccc(NC2=CC(=O)C(=O)c3ccccc32)cc1 | 15 | 77* | 3 | 12 | 3 | 39* | . | GSTO1 confirm=73*
Cc1cc(NS(=O)(=O)c2ccc(Nc3nc(-c4ccc(C)c(C)c4)cs3)cc2)no1 | 19 | 9 | 9 | 2 | 6 | -2 | .
COc1ccc(S(=O)(=O)Nc2cc(SCC(=O)O)c(O)c3ccccc23)cc1 | 23 | 81* | 5 | 18 | 28* | 35* | . | GSTO1 confirm=54*;LYPLA2 confirm=28*;PAD4 confirm=-7
Cn1c2ccccc2c(=O)c2ccc(-c3ccc4c(c3)OCO4)cc21 | -20 | -1 | -12 | -12 | -20 | -3 | .
CN1C(=O)c2cccc(NCCCN3C(=O)c4ccccc4C3=O)c2C1=O | 1 | 4 | 5 | -3 | 4 | -3 | .
COc1ccc(Nc2nc(Cl)nc(Nc3ccc(OC)cc3)n2)cc1 | 3 | 4 | 1 | 0 | 0 | -6 | .
O=C(O)COc1ccc(S(=O)(=O)c2ccc(OCC(=O)O)cc2)cc1 | 0 | 5 | 1 | -3 | 3 | 3 | .
COCCCNC1=C(Cl)C(=O)c2ccccc2C1=O | 3 | 48* | 0 | 2 | -2 | -11 | . | GSTO1 confirm=13
COc1ccc(NC(=O)COC(=O)C2CCN(S(=O)(=O)c3ccccc3)CC2)cc1Cl | -2 | -7 | 1 | 1 | 5 | 1 | .
COc1ccccc1Nc1cc2cc(Br)ccc2c(=O)[nH]1 | -6 | 42* | -4 | 2 | -1 | 34* | . | GSTO1 confirm=12;PAD4 confirm=5
NCCCC[C@H]1CNC(=S)N1CCc1cccc(F)c1 | 4 | 3 | 4 | -1 | 3 | -4 | .
CCOc1ccc2noc3c2c1C(=O)c1ccccc1-3 | 17 | 40* | 20* | 14 | 24 | 135* | 12 | GSTO1 confirm=13;PAD4 confirm=131*
N#Cc1c(NC(=O)CN2CCN(C(=O)c3ccco3)CC2)sc2c1CCCCC2 | 2 | 2 | 51* | 0 | 18 | 0 | 56*
Cc1cccc([C@@H]2[C@@H]3C(=O)N(Cc4ccccc4)C(=O)[C@@H]3[C@]3(Cc4ccc(Cl)cc4)C(=O)N(c4cccc(Br)c4)C(=O)N23)c1 | -1 | 70* | -3 | -11 | 2 | -1 | . | GSTO1 confirm=2
O=C(c1cccc(C(F)(F)F)c1)N1CCC2(CC1)NCCc1[nH]cnc12 | -3 | -17 | 2 | -5 | 9 | -7 | .
C/C(=N/OC(=O)c1ccc(C(F)(F)F)cc1)c1oc(C)nc1C | 3 | 7 | 2 | -4 | 7 | -4 | .
Nc1ccc2c(c1)C(=O)C(=O)c1ccccc1-2 | 38* | 94* | 87* | 66* | 95* | 82* | 81* | GSTO1 confirm=94*;LYPLA2 confirm=92*;PAD4 confirm=73*
Cc1ccc(OCC(=O)N2CCN(S(C)(=O)=O)CC2)cc1 | -1 | 5 | -2 | 0 | 3 | -2 | .
O=C(OCn1ncc(Cl)c(Cl)c1=O)c1ccccc1Cl | -1 | 48* | -7 | -2 | 8 | 28* | . | GSTO1 confirm=33;PAD4 confirm=29*
CC(C)n1cnnc1SCC(=O)NNC(=O)COc1ccc(Cl)cc1 | 0 | 0 | -1 | -1 | 3 | 4 | .
Cc1n[nH]c(=O)c2c(NC(=O)CSc3nc4ccccc4c(=O)n3CCCO)oc(C)c12 | 0 | -2 | 2 | -2 | -2 | -5 | .
Cc1ccc(NC2=C/C(=N\S(=O)(=O)c3cccs3)c3ccccc3C2=O)c(C)c1 | 6 | 81* | 0 | 19* | 14 | 65* | . | GSTO1 confirm=89*;PAD4 confirm=56*
CC(=O)C1=C(c2ccccc2)NC(=S)NC1c1cc(Cl)c(OC(C)C)c(Cl)c1 (configuration not stated) | -10 | -10 | -11 | -11 | -11 | -6 | .
CSc1cccc(CN2CCCC(CNC(=O)c3ccco3)C2)c1 (configuration not stated) | -1 | 4 | 3 | -3 | 9 | -1 | .
COc1ccc(CCn2c(N)c(C#N)c3nc4ccccc4nc32)cc1OC | 34* | 57* | 0 | 4 | 6 | 24* | . | GSTO1 confirm=-5;PAD4 confirm=-11
SMILES | PME-1 primary | GSTO1 inh | LYPLA1 counter | Fam108B counter | LYPLA2 counter | PAD4 FP inh | LYPLA1 conf | others
CC(=O)N(C1=C(N2CCOCC2)C(=O)c2ccccc2C1=O)c1ccc(C(=O)O)cc1 | 7 | 61* | 2 | 1 | 1 | 17* | . | GSTO1 confirm=55*;PAD4 confirm=-6
COc1ccc(C(=O)NC(=S)Nc2ccc(N3CCOCC3)c(Cl)c2)cc1[N+](=O)[O-] | 1 | 1 | 50* | -6 | 60* | 0 | 54* | LYPLA2 confirm=61*
Cc1ccc2scc(CN3CCCC3)c2c1 | -1 | 4 | 0 | 1 | 1 | 2 | .
CN(C(=S)Nc1ccc(Oc2ccccc2)cc1)c1ccc(O)cc1 | 14 | 79* | -12 | 2 | 3 | 25* | . | GSTO1 confirm=2;PAD4 confirm=0
O=C(CCCn1c(SCc2cc(=O)n3cc(Cl)ccc3n2)nc2ccccc2c1=O)NCC1CCCO1 (configuration not stated) | -3 | 5 | 1 | 2 | -7 | -2 | .
CN(C(=S)Nc1cccnc1)c1ccc(O)cc1 | 5 | 83* | -4 | 1 | -2 | 31* | . | GSTO1 confirm=5;PAD4 confirm=0
OC(COc1ccc(Cl)cc1)CN1CCN(c2cccc(Cl)c2)CC1 (configuration not stated) | 2 | -11 | 20* | 3 | 59* | 4 | 27* | LYPLA2 confirm=62*
CCN(CC)c1ccc(NC2=C(Cl)C(=O)c3ccccc3C2=O)cc1 | 7 | 83* | -3 | 14 | 1 | -2 | . | GSTO1 confirm=84*
N=C1/C(=C\c2coc3ccccc3c2=O)C(=O)N=C2SC(c3ccncc3)=NN12 | -55 | -477 | -3 | 9 | -2 | -36 | .
CC(C)(C)c1cc(C(=O)N/N=C/c2ccc(-c3ccccc3[N+](=O)[O-])o2)n[nH]1 | 32* | 52* | 26* | 9 | 36* | 48* | 0 | GSTO1 confirm=4;LYPLA2 confirm=1;PAD4 confirm=-7
CCCCN(C)C1=CC2=CC(=C(C#N)C#N)CCC2CC1 (configuration not stated) | 42* | 2 | 32* | 6 | 12 | 46* | 8 | PAD4 confirm=21*
O=C(Nc1cccc(Cl)c1N1CCOCC1)c1cccnc1Cl | 2 | 8 | -1 | 2 | 2 | 0 | .
